Measurements reported in PubChem BioAssay (NCATS).
Results filed as inconclusive are left out. Calls of active or inactive are those of the source. Unless noted, calls follow the shape of the dose curve; as a rule, active = well fitted curve in either direction with a large enough effect (not every such curve was filed as active); inconclusive = small, poorly fitted or top-dose-only effect, or another doubt; inactive = flat fitted curve, though single readings scatter.

Assays:
[1] = target: Mitogen-activated protein kinase 10 (Mus musculus) (UniProt Q61831); test: JNK3 AlphaScreen Assay (AID 530);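 also: kinase came from lysate of stimulated human HepG2 cells; signal reports phosphorylation of biotinylated GST-cJun 1-79 at Ser73 with 10 µM ATP; series mostly up to about 57 µM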
Summary of the method: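 qHTS titrations with 15 min compound pre-incubation before adding ATP (10 uM final). Read-out: AlphaScreen of Ser73-phosphorylated biotin-GST-cJun using HepG2 lysate JNK3 activated by IL-1β and TNFα.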

[2] = target: 3',5'-cyclic-AMP phosphodiesterase 4B (Homo sapiens) (UniProt Q07343); test: qHTS Assay for Inhibitors of PDE-IV (AID 607; active = well fitted activation curve with a large enough effect in the main read-out, with a control signal flat, not every such curve was filed as active)
Summary of the method: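 The readout is membrane depolarisation from a cAMP-sensing CNG channel, detected with a potential dye at ex 535/em 590. Cells were HEK293-derived (endogenous PDE-IV) at 1000 cells/well, titrated up to 22.9 uM final.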

Chain of 3',5'-cyclic-AMP phosphodiesterase 4B (Homo sapiens) (Q07343 whole entry, looked up): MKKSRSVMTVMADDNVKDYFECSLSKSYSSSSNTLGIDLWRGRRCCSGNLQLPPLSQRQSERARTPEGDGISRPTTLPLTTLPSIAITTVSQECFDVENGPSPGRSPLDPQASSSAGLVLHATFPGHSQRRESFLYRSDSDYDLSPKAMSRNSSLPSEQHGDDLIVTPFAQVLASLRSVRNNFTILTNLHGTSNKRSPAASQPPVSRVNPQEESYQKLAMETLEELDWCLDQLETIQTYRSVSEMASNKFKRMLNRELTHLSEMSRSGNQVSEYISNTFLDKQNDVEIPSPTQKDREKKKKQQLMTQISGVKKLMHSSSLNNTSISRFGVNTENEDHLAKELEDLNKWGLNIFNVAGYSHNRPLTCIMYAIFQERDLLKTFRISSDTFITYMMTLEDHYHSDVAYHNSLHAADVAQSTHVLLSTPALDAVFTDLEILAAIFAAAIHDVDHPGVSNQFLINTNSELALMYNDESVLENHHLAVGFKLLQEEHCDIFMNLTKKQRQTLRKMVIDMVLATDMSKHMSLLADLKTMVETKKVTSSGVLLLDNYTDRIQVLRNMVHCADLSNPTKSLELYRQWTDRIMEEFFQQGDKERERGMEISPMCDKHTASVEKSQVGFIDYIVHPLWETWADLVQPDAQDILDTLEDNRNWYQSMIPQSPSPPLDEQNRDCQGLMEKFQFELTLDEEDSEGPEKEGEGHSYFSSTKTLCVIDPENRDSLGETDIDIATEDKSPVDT

SMILES | outcome [1] | outcome [2]
COC(=O)[C@@]1(Cc2ccc(OC)cc2)[C@H]2c3cc(C(=O)N(C)C)n(CCc4ccc(O)c(OC)c4)c3C[C@H]2CN1C(=O)c1ccccc1 | inactive | inactive
COC(=O)C1(CC(C)C)C=C2C(=C(C)C(=O)C2C)CN1 (stereo not given) | inactive | inactive
COC(=O)[C@@]1(Cc2ccc(OC)cc2)[C@H]2c3cc(C(=O)N(C)C)n(Cc4ccccn4)c3C[C@H]2CN1C(=O)c1ccccc1 | inactive | inactive
COC(=O)[C@@]1(Cc2ccc(OC)cc2)[C@H]2c3cc(C(=O)N(C)C)n(Cc4cc(F)c(F)c(F)c4)c3C[C@H]2CN1C(=O)c1ccccc1 | inactive | inactive
COC(=O)[C@@]1(Cc2ccc(F)cc2)[C@H]2c3cc(C(=O)N(C)C)n(Cc4ccc(OC(F)(F)F)cc4)c3C[C@H]2CN1C(=O)c1ccccc1 | inactive | inactive
COC(=O)[C@@]1(Cc2ccc(OC)cc2)[C@H]2c3cc(C(=O)N(C)C)n(Cc4c(CO)[nH]cc(C)c4=O)c3C[C@H]2CN1C(=O)c1ccccc1 | inactive | inactive
C[C@@H](C(=O)Nc1ccc2ccccc2c1)[C@@H]1C[C@@]1(C)[C@@H](NC(=O)c1ccccc1)c1ccccc1 | inactive | inactive
C[C@@]1(C(NS(=O)(=O)c2cccc3cccnc23)c2ccc(-c3ccccc3)cc2)C[C@H]1C1CCCCC1 (stereo not given in full) | inactive | inactive
COC(=O)[C@@]1(Cc2ccccc2)[C@H]2c3cc(C(=O)N(C)C)n(Cc4ccc(S(C)(=O)=O)cc4)c3C[C@H]2CN1C(=O)c1ccccc1 | inactive | inactive
Nc1ccccc1C#CCCCCO | inactive | inactive
